PD-1 reversal = reversal of PD-1 mediated T-cell inhibition; activation, % (test concentration not listed); 29,000 tested, under 10 active; primary human CD4 T cells, PD-L1 beads, CellTiter-Glo 96 h; call rule not given here
Hedgehog inh = blocks Sonic Hedgehog signaling | 22,000 tested, 2.1% active | Shh-LIGHT2 Gli-luciferase reporter, 30 h | inhibition, % (test concentration not listed) | AID 2313;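 active = mean inhibition across valid replicates above about 65%, limit read from the data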;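 also: pathway switched on by Shh-conditioned medium diluted 1 in 25 in low serum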
MITF inh = blocks MITF activity. AID 2240. inhibition, % (test concentration not listed). 37,000 tested, 0.28% active. TRPM1 promoter luciferase, luminescence, 24 h; in the data active = inhibition above about 85%;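 also: human melanocyte line stably carrying TRPM1 promoter luciferase reporter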
NOMO-1 viab = STK33 inhibitor candidate reducing NOMO-1 cell viability; 37,000 tested, 7.5% active; NOMO-1 AML viability, CellTiter-Glo luminescence, 72 h; inhibition, % (test concentration not listed); in the data active = inhibition above about 80%
Each line names hits and unclear results; the compound was inactive in the other large screens; ! = not active in a repeat. Only some compounds are listed: those with a hit (about 8.1% of all), similar ones and a draw of the others.

COc1ccc(OC)c(S(=O)(=O)N2CCC(C(=O)Nc3cccc(F)c3)CC2)c1	none (no result: PD-1 reversal, Hedgehog inh)
C[C@H](CO)N1C[C@H](C)[C@H](CN(C)Cc2ccc(C(=O)Nc3ccccc3N)cc2)Oc2ccc(NC(=O)Nc3ccc(C(F)(F)F)cc3)cc2CC1=O	NOMO-1 viab 140 (no result: Hedgehog inh)
COc1ccc(OC)c(NS(=O)(=O)c2cc(OC)ccc2OC)c1	none (no result: Hedgehog inh)
C[C@H]1CN([C@@H](C)CO)C(=O)c2cccc(NC(=O)Nc3ccc(C(F)(F)F)cc3)c2O[C@@H]1CN(C)Cc1ccc(Oc2ccccc2)cc1	NOMO-1 viab 89 (no result: PD-1 reversal)
Cc1ccc(N(C(C)C(=O)Nc2ccc(I)cc2)S(C)(=O)=O)cc1C (stereo not given)	none (no result: PD-1 reversal, Hedgehog inh)
C[C@@H]1CN([C@@H](C)CO)C(=O)Cc2cc(N(C)C)ccc2O[C@@H]1CN(C)Cc1ccc(C(=O)Nc2ccccc2N)cc1	NOMO-1 viab 140.2 (no result: Hedgehog inh)
CCOC(=O)C1=C(C)N(C)C(=O)N(C)C1c1ccccc1 (stereo not given)	none
C[C@@H]1CN([C@H](C)CO)C(=O)Cc2cc(NC(=O)NC3CCCCC3)ccc2O[C@@H]1CN(C)S(=O)(=O)c1ccc(Cl)cc1	none
COc1ccc(-c2cc(=O)c3ccccc3o2)cc1	none (no result: PD-1 reversal)
CCCC(O)c1c(O)cccc1C1(O)CC(=O)C/C1=C\C(O)CC(=O)O (stereo not given)	NOMO-1 viab 121.2
COc1ccc(S(=O)(=O)N(C)C[C@@H]2Oc3c(NC(=O)Nc4ccc(C(F)(F)F)cc4)cccc3C(=O)N([C@H](C)CO)C[C@@H]2C)cc1	NOMO-1 viab 114
O=C(Nc1cccc(Br)c1)c1cccc2c1C(=O)c1ccccc1-2	NOMO-1 viab 102 (no result: Hedgehog inh)
COc1cccc(C(=O)NC(c2ccc(Cl)cc2)c2c(O)ccc3ccccc23)c1 (stereo not given)	MITF inh 102, NOMO-1 viab 108 (no result: Hedgehog inh)
CS(=O)(=O)N(CC(N)=O)c1cc(Cl)c(Cl)cc1Cl	none (no result: Hedgehog inh)
C[C@@H]1CCCCO[C@@H](CN(C)C(=O)Nc2ccc(C(F)(F)F)cc2)[C@@H](C)CN([C@H](C)CO)C(=O)c2cc(NC(=O)c3ccccc3)ccc2O1	NOMO-1 viab 90.6
OC[C@H]1O[C@@H](Oc2ccc3c(c2)OC[C@H]2c4cc5c(cc4O[C@@H]32)OCO5)[C@H](O)[C@@H](O)[C@@H]1O	none
CCc1nnc(NC(=O)CSc2nc(-c3ccccc3)cc(C(F)(F)F)c2C#N)s1	none
Cc1nc(C)c(C(=O)C2C(=O)C(=O)N(CCCN3CCOCC3)C2c2ccccc2)s1 (stereo not given)	none (no result: Hedgehog inh)
NC(=O)c1ccc(N2CCN(C(c3ccccc3)c3ccccc3)CC2)nc1	NOMO-1 viab 109
C[C@@H]1CN([C@@H](C)CO)C(=O)c2cccc(NC(=O)Nc3ccc4c(c3)OCO4)c2O[C@H]1CN(C)Cc1ccc(C(=O)Nc2ccccc2N)cc1	NOMO-1 viab 126 (no result: Hedgehog inh)
C[C@H](CO)N1C[C@H](C)[C@H](CN(C)C(=O)Nc2ccc(C(F)(F)F)cc2)Oc2ccc(NC(=O)Nc3ccc(C(F)(F)F)cc3)cc2CC1=O	NOMO-1 viab 114 (no result: PD-1 reversal)
Cn1cnnc1Sc1cc(C#N)c(C#N)cc1Sc1nncn1C	none
COC(=O)CN(c1ccc2c(c1)OCCO2)S(C)(=O)=O	none (no result: Hedgehog inh)
C[C@@H]1CN([C@H](C)CO)C(=O)c2cc(NC(=O)Nc3cccc4ccccc34)ccc2O[C@H]1CN(C)Cc1ccc(Oc2ccccc2)cc1	NOMO-1 viab 108.6 (no result: Hedgehog inh)
C[C@H]1CN([C@@H](C)CO)C(=O)Cc2cc(NS(=O)(=O)c3ccc(Cl)cc3)ccc2O[C@H]1CN(C)Cc1ccccc1	NOMO-1 viab 101
C[C@@H]1CN([C@@H](C)CO)C(=O)c2cccc(NC(=O)Nc3ccc(F)cc3)c2O[C@@H]1CN(C)Cc1ccc(-c2ccccc2)cc1	NOMO-1 viab 99
C[C@H]1CN([C@@H](C)CO)C(=O)c2cccc(NC(=O)Nc3ccc4c(c3)OCO4)c2O[C@H]1CN(C)S(=O)(=O)c1ccc(F)cc1	Hedgehog inh 101
COc1ccc(/C=N/n2cnnc2)cc1	none (no result: Hedgehog inh)
C[C@@H]1CN([C@@H](C)CO)C(=O)c2cccc(NC(=O)c3nc4ccccc4s3)c2O[C@H]1CN(C)Cc1ccc2c(c1)OCO2	NOMO-1 viab inconclusive (no result: PD-1 reversal)
Cc1cc2nnc(SCC(=O)c3cc(C)n(Cc4ccccc4)c3C)n2c2ccccc12	NOMO-1 viab 131 (no result: Hedgehog inh)
Cc1cc(Cl)ccc1NC(=O)CSc1nc(C(F)(F)F)cc(=O)[nH]1	none (no result: Hedgehog inh)
C[C@@H]1CN([C@@H](C)CO)C(=O)c2cccc(NC(=O)c3ccc(-c4nccs4)cc3)c2O[C@@H]1CN(C)Cc1ccc(Cl)c(Cl)c1	none
CCN(CC(=O)Nc1ccccc1F)S(=O)(=O)c1ccc2ccccc2c1	none (no result: PD-1 reversal, Hedgehog inh)
C[C@@H]1CN([C@@H](C)CO)C(=O)c2cccc(NC(=O)Nc3ccccc3)c2O[C@@H]1CN(C)Cc1ccccc1	none
Cc1ccc(S(=O)(=O)Nc2ccc3c(c2)CC(=O)N([C@@H](C)CO)C[C@H](C)[C@H](CN(C)CC2CCCCC2)O3)cc1	NOMO-1 viab 102.0 (no result: Hedgehog inh)
O=C(NCCCN1CCCC1=O)Nc1ccc(Br)cc1	none (no result: PD-1 reversal, Hedgehog inh)
